Results from PubChem BioAssay AID1220 (Sanford-Burnham Center for Chemical Genomics, 2008).
Several values for one entry are separate records, joined by “and”; a condition that tells them apart may be missing. Equal values may be shown once. Among all 190,000 compounds or so, about 1,300 (0.68%) were called active. This is one part of a sample in which actives are shown more often than they occur. No stated cut-off is given here; in the data, active means inhibition above about 50%; inactive means the rest.

Molecular target: Mannose-6-phosphate isomerase (Homo sapiens) (UniProt P34949)
Sequence (P34949 whole entry, looked up): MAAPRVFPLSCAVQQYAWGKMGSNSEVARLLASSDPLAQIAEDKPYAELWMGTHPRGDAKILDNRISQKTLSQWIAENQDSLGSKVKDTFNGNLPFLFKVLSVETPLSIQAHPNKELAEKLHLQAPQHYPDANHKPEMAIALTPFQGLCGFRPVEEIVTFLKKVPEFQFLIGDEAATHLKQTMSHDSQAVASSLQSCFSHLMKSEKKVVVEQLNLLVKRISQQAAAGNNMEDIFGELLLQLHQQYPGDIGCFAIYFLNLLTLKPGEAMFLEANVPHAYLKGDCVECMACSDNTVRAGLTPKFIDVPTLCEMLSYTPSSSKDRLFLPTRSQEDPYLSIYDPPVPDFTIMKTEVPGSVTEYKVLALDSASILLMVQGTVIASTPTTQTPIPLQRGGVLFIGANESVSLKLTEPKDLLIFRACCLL
Test: MPI inhibition at elevated mannose 6-phosphate – biochemical, fluorescence intensity, high mannose 6-phosphate, primary screen (AID 1220)
Settings: recombinant PMI enzyme, coupled fluorescence intensity; at 20 µM; stronger effect = higher value

inhibition, inactive:
CCCCCC(=O)Nc1cc2[nH]c(=O)cc(COC)c2cc1C -2.7%
NNC(=O)c1cc2c(s1)CCCCCC2 -2.3%
CCN(CC)c1ccc(/C=N/N2CCN(Cc3ccc(C)cc3C)CC2)c(O)c1 39.8%
CCn1c(C)nc2cc(C(=O)N/N=C/c3cccc(OC)c3O)ccc21 -8.6%
CCNC1=C(Cl)C(=O)c2ccccc2C1=O 15.6%
CCOC(=O)C1CCN(c2c(NCc3ccc(C(=O)N(C)Cc4ccccc4)cc3)c(=O)c2=O)CC1 -6.2%
Nc1ccc(NC(=O)c2ccco2)c(Cl)c1 -1.2%
CCOC(=O)C1=C(C)NC(C)=C(C(=O)OCC)C1C(=O)OCC(=O)c1ccc2c(c1)OCCO2 14.5%
Cc1cc(N2CCCC2=O)c(N)cc1N 4.5%
COc1ccc(N/C(C)=C/C(=O)c2ccccc2)cc1 14.3%
COCCNS(=O)(=O)c1cc(OC)ccc1OC 8.6%
COCCN1C(=O)/C(=C/c2ccc(OCc3ccc(C(=O)O)cc3)c(OC)c2)SC1=Nc1ccccc1 5.1%
CC(=O)OCc1c(F)c(F)c(-n2nc(C)cc2C)c(F)c1F 1.5%
COc1cc(-c2nnc(COC(=O)c3cc(C)nc4ccc(C)cc34)o2)cc(OC)c1OC 13%
Cc1nc2ccc(NC(=O)/C=C/C(=O)O)cc2nc1C 42.9%
O=C(O/N=C\c1ccc(N2CCOCC2)c([N+](=O)[O-])c1)c1ccc(F)cc1 8%
O=[N+]([O-])c1ccc(C[n+]2ccc(Cc3ccccc3)cc2)cc1 31.5%
COc1ccccc1-c1cc2ccccc2[nH]1 4.7%
C[C@H]1CC[C@@]2(O[C@H](CCO)C[C@@H](O)[C@@H]2O)O1 12.7%
CCOc1ccccc1C1N(c2ccc(OC)cc2)C(=O)C2CCCN21 (stereo not given) 2.6%
CCOC(=O)CNC(=O)C1(c2ccccc2)CCCC1 3.8%
O=C1CNC(=S)N1c1nc(-c2ccccc2)cs1 0.9%
COc1ccc(CC(=O)Nc2cccc(SC)c2)cc1 1.7%
O=C1CCC(/C=C/c2ccccc2)=NN1Cc1ccc(F)cc1 -0.5%
CC(C)(C)NC(=O)CSc1nc(N)cc(=O)[nH]1 0.4%
COc1ccc(NC(=O)/C(=C\c2cc(OC)c(OC)cc2[N+](=O)[O-])NC(=O)c2ccccc2)cc1 15.2%
O=C(NCC1CCCO1)c1coc2nc3ccccc3nc12 (stereo not given) -9.5%
CCOC(=O)c1nc(C)n(-c2cc(OC)c(Cl)cc2Cl)n1 -10.2%
Cc1ccc(C(=O)N/C(=C/c2ccccc2)C(=O)NCC2CCCO2)cc1 (stereo not given) -4.3%
Nc1ccc2ncccc2c1N 49.6%
CCN(Cc1cc(=O)n2ccsc2n1)Cc1nc2ccccc2c(=O)[nH]1 -3.9%
CC1=CC(C)(C)N(C(=O)CCl)c2cc(C)ccc21 -1.9%
O=c1[nH]c2ccccc2n2cnnc12 -5.9%
Cc1cc(=O)oc2cc(OCC(O)CN3CCN(c4ccc(F)cc4)CC3)ccc12 (stereo not given) 7.1%
O=C(c1ccco1)N1CCN(C(c2ccc(F)cc2)c2nnnn2Cc2cccs2)CC1 (stereo not given) -6%
CCC(Sc1nc(C)cc(C)n1)C(=O)Nc1cc(C)on1 (stereo not given) -8.4%
O=c1[nH]cnc2c([N+](=O)[O-])cccc12 -12.2%
COc1ccc2c(c1)C(=O)/C(=C/C=C/c1ccccc1)CC2 33.4%
COc1ccccc1OCC(=O)Nn1c(=S)[nH]c2ncccc2c1=O -3.7%
CCOC(=O)C1=C(C)NC(C)=C(C(=O)OC)C1c1cccc([N+](=O)[O-])c1 (stereo not given) 9.7% and -2%
CCN(CC)c1ccc(/C=N/N2CCN(Cc3ccc(C)cc3)CC2)c(O)c1 30.3%
COc1cccc(NC(=O)CNC(=O)c2ccc(C)cc2)c1 0.9%
N#Cc1cccc(N=c2ssnc2Cl)c1 43%
COCCN1C(=O)c2oc3ccccc3c(=O)c2C1c1ccc(O)c(OC)c1 (stereo not given) 0.7%
Oc1ccccc1C1=NCCNC(C(F)(F)F)=C1 -3.4%
C#Cc1ccc([C@H]2C=C(C(=O)O)O[C@@H](OCc3ccc(CO)cc3)C2)cc1 9.9%
Cc1cc(C(F)(F)F)nn1C(=O)c1cccnc1Cl 6.5%
COc1cc(OC)cc(-c2nc(-c3cccs3)no2)c1 10.1%
CSc1ccc(/C=N/NC(=O)CNc2cccc3ccccc23)cc1 17.1%
Cc1ccc(C(C)C)c(OC(=O)/C=C/c2ccccc2)c1 6.5%

inhibition, active:
CN(C)/C=C/C(=O)c1cc(N2CCOCC2)ccc1[N+](=O)[O-] 55.9%
CC(=O)OCCNc1cc(SC(C)C)c2nonc2c1[N+](=O)[O-] 52%
CCN(CC)S(=O)(=O)c1cccc(C(=O)N/N=C/c2cccc(O)c2O)c1 53.1%
O=C(CN1C(=O)C2C3C=CC(C3)C2C1=O)NCc1ccco1 (stereo not given) 57%
CCCCNC(=S)Nc1ccccc1F 59%
CN(C)c1cccc2c(C=C(C#N)C#N)ccc(N(C)C)c12 63.9%
CN1C=CC2=C(C#N)C(N)C(C#N)(C#N)[C@H](c3ccccc3)[C@H]2C1 (stereo not given in full) 61%
C=CCNC(=S)Nc1cccc2[nH]ncc12 52.5%
COc1ccc(-n2c(NC(=O)c3ccc(Br)o3)c(C#N)c3nc4ccccc4nc32)cc1 66.9%
O=C1C=C(Nc2ccccc2)C(=O)c2ccccc21 57.5%
